High-throughput results as filed in PubChem BioAssay.
NALP1 inh – NALP1 inhibition; inhibition, % at 10 µM; AID 2071; S. cerevisiae NALP1/ASC/caspase-1 growth, X-gal OD620, 72 h; 280,000 tested, 0.61% active; in the data active = inhibition mostly above about 24%, no sharp cut-off; inactive = mostly below about 32%
V-ATPase pH – alters yeast V-ATPase proton transport. S. cerevisiae, pHLuorin cytosolic pH fluorescence. 350,000 tested, 0.37% active. response, % at 10 µM; in the data active = response mostly above about 7.3%, no sharp cut-off; inactive = mostly below about 5.4%; also: actives read high
Rce1 inh – yeast Ras-converting enzyme inhibition; calls only; Q03530; 290,000 tested, 0.27% active; AID 2563; yeast membranes, quenched prenylated peptide cleavage fluorescence;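 active = fall in fluorescence gain of 50% or more versus controls, with final raw signal at or below 3038400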
Target sequence (Q03530 whole entry, looked up): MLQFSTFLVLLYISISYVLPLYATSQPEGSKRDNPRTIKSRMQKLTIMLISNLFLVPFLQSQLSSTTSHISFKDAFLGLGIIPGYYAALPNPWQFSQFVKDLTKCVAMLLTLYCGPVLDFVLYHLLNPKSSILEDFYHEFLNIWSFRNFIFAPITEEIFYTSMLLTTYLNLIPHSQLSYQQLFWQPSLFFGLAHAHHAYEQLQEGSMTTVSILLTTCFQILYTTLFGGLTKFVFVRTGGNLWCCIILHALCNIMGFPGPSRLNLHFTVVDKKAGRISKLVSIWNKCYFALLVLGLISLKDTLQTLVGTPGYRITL
PERK inh – inhibitors of human PERK kinase; Q9NZJ5; CHO PERK-DD fusion, SEAP luminescence translation reporter; inhibition, % at 5.6 µM; 220,000 tested, 0.17% active; AID 1416;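 active = inhibition above the mean inhibition of all tested compounds plus 3 SD, set separately per screening campaign, cut at about 2.9% in these data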;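 also: PERK kinase domain activated by AP20187 dimerizer at 100 nM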
CR mimetic SO – yeast age-related superoxide inhibition as caloric restriction mimetic; S. cerevisiae aged cells, superoxide DHE fluorescence; active compounds read low; superoxide response (% of plate mean), % at 10 µM; 330,000 tested, 0.18% active; AID 2690;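 active = superoxide response under a set limit, about three screen SD below normal, cut at about 65% in these data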;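 also: yeast aged for seven days with compound at 30 °C before DHE staining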
NALP3 yeast inh – inhibitors of NALP3 inflammasome in yeast; 330,000 tested, 0.39% active; Yeast reconstituted NLRP3/ASC/caspase-1, beta-gal luminescence, 24 h; inhibition, % at 10 µM;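 active = inhibition of 50% or more; inactive = inhibition below 50%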
NALP3 confirm – confirmation of NALP3 inhibitors in yeast; shares compounds with NALP3 yeast inh; yeast expressing human NALP3, luminescence; inhibition, % at 10 µM; 1,300 tested, 81% active; AID 435006; in the data active = inhibition above about 48%
Casp1 ASC ctr – caspase-1-ASC yeast counter-screen hit. shares compounds with NALP3 yeast inh. yeast expressing Caspase-1-ASC, luminescence counter screen. 1,000 tested, 66% active. AID 488784. inhibition, % at 10 µM
NALP3 yeast rt – yeast NALP3 inhibition, confirmed on retest; shares compounds with NALP3 yeast inh; yeast expressing human NALP3, luminescence read-out; inhibition, % at 10 µM; 1,000 tested, 53% active; AID 488794
Numbers stand for hits; i = inactive; nt = no result given. Shown are actives, neighbours in structure and some others; about 1.6% of the full set was active somewhere. Rule as the data show it, unless noted: active = inhibition above about 50%; inactive = the rest.

SMILES | NALP1 inh | V-ATPase pH | Rce1 inh | PERK inh | CR mimetic SO | NALP3 yeast inh | NALP3 confirm | Casp1 ASC ctr | NALP3 yeast rt
CCCCN1C(=O)/C(=C/C=C2\SCCN2C)SC1=S | i | i | i | i | nt | 58 | i | 64 | 65
O=C(NCC1CCCO1)c1ccc(Cl)c(NS(=O)(=O)c2ccc(F)cc2)c1 (stereo unspecified) | nt | i | nt | nt | nt | nt | nt | nt | nt
CC(C)CC1C(=O)N(Cc2cn(Cc3ccco3)nn2)CCS(=O)(=O)N1Cc1ccc(-c2cccc(N(C)C)c2)cc1 (stereo unspecified) | nt | i | nt | nt | nt | nt | nt | nt | nt
COc1cccc(CNC(=O)[C@H](C)NC(=O)N2CC(=O)Nc3ccccc32)c1 | nt | i | nt | nt | nt | nt | nt | nt | nt
Cc1ccc(S(=O)(=O)N2C[C@H]3N(C(=O)OC(C)C)N(C(=O)OC(C)C)C[C@H](OC(=O)NCc4ccco4)[C@@]3(O)C2)cc1 | nt | i | nt | nt | nt | nt | nt | nt | nt
Nc1nc(-c2ccccc2)c(-c2ccc([N+](=O)[O-])cc2)s1 | i | i | i | i | i | 95 | 98 | 98 | 95
COc1ccc(S(=O)(=O)N2CCC(C(=O)NCCC(=O)NCc3ccccn3)CC2)cc1 | nt | i | nt | nt | nt | nt | nt | nt | nt
CC(=O)OCC(=O)[C@H]1CC[C@H]2[C@@H]3CC=C4C[C@@H](O)CC[C@]4(C)[C@H]3CC[C@]12C | i | i | i | i | i | 65 | 77 | 56 | i
C/C(CC(C)(C)C1CCCCC1)=N\NC(N)=S | i | i | i | i | i | 54 | i | nt | nt
C[C@@H](C(=O)NCCCCCC(=O)O)n1nnc2ccccc2c1=O | i | i | i | i | i | i | nt | nt | nt
CC1CCN(CCCCOc2ccc([N+](=O)[O-])cc2)CC1 | i | i | i | i | i | i | nt | nt | nt
CC(C)Oc1ccc(C(=O)/C=C2/C(=O)Nc3ccccc32)cc1 | i | i | i | nt | i | 65 | 76 | 86 | 64
COc1ccc(-c2nc3ccccc3s2)cc1NC(C)=O | i | i | i | i | i | 51 | i | i | i
CCCCOc1ccc(C(=O)Oc2ccc(C)nc2)cc1 | i | i | i | i | i | 80 | 87 | 92 | 84
Oc1c(/C=N/c2ccccn2)sc2ccccc12 | i | i | i | i | i | 65 | 76 | i | 70
Cc1ccc(NC(=O)CCn2cccc2)cc1C | i | i | i | i | i | 59 | 74 | i | i
COc1ccccc1CN1CCc2c([nH]c3ccccc23)C1 | i | i | i | nt | i | i | nt | nt | nt
Cc1cccc(C)c1OCC(O)CN1CCN(c2ccccn2)CC1 (stereo unspecified) | i | i | i | i | i | i | nt | nt | nt
Nc1n[nH]c(-c2ccc(F)cc2)n1 | i | i | i | i | i | i | nt | nt | nt
O=C(Cc1ccc2c(c1)OCCO2)N1CCN(S(=O)(=O)c2cccc(Cl)c2Cl)CC1 | i | i | i | i | i | i | nt | nt | nt
Cc1c(C(=O)/C=C/c2ccccc2F)c2cc(O)ccc2n1C | nt | i | nt | nt | nt | nt | nt | nt | nt
O=C1c2cccc(O)c2C(=O)c2c(O)cccc21 | i | nt | i | i | i | 60 | 64 | nt | nt
COc1ccccc1NC(=O)Nc1ncccc1C | i | i | i | i | i | 60 | 71 | nt | nt
CC(=O)[C@H]1CCC2C3CC=C4C[C@@H](O)CC[C@]4(C)C3CC[C@@]21C (stereo partly specified) | nt | i | nt | nt | i | 53 | 64 | nt | nt
N#CC1C(=O)NC(=O)C(C#N)C12CCCC(C(F)(F)F)C2 (stereo unspecified) | nt | i | nt | nt | nt | nt | nt | nt | nt
SMILES | NALP1 inh | V-ATPase pH | Rce1 inh | PERK inh | CR mimetic SO | NALP3 yeast inh | NALP3 confirm | Casp1 ASC ctr | NALP3 yeast rt
COc1ccc(CNC(=O)C2COc3ccccc3O2)c(OC)c1 (stereo unspecified) | i | i | i | i | i | 53 | 65 | i | i
NNC(=O)c1ccc2nc(-c3ccc(Br)cc3)cn2c1 | 38.9 | i | i | i | i | 52.7 | 70.2 | nt | nt
Cc1ccc(C(=O)Nc2scc(-c3ccccc3)c2C(=O)O)cc1 | nt | i | i | nt | i | 79 | 78 | 86 | 82
CN1CCN(c2ccc(NC(=O)c3cccc(OCc4ccccc4)c3)cc2)CC1 | 31 | i | i | i | i | 50 | 55 | i | i
COc1ccc(CCn2c(C3CCCCC3)nc3c(c(=O)c4ccccc4n3C)c2=O)cc1 | nt | i | i | i | i | 67.2 | 64.7 | 55.2 | 61.3
CNC[C@H]1Oc2cc(Br)ccc2S(=O)(=O)N([C@H](C)CO)C[C@H]1C | nt | i | nt | nt | nt | nt | nt | nt | nt
Cn1c(=O)c(C(=O)NNC(=O)c2ccccc2Br)c(O)c2ccccc21 | i | i | i | nt | i | 59 | 84 | 53 | 65
Oc1ccc(N=Nc2ccc3c(c2)OCCO3)c(O)c1 | nt | i | i | i | i | 50.1 | 65.5 | nt | nt
CNc1nc(SCc2ccc(C)cc2)nc2c1CCCC2 | 99.4 | i | i | i | i | 97.3 | 99.3 | 98.7 | 99.2
CCCCc1cc(O)c(CCCC)c(O)c1 | i | i | i | i | i | 51 | 62 | i | i
CCCCc1ccc(-c2nc(N)n[nH]2)cc1 | i | i | i | i | i | 54 | 78 | 95 | 85
CSc1oc(-c2ccccc2)nc1S(=O)(=O)c1ccc(C)cc1 | i | i | i | i | i | 53.4 | 68.2 | 55.7 | i
CSCc1c(C(=O)OCC(=O)c2ccc[nH]2)oc2ccccc12 | nt | i | nt | nt | nt | 51 | 68 | 55 | i
Fc1cccc(Nc2ncnc3c2cnn3-c2ccccc2)c1 | i | i | i | nt | i | 63 | 77 | nt | nt
c1cc(C2OCCO2)cs1 | nt | i | nt | nt | nt | nt | nt | nt | nt
COc1ccc(/C=C/C(=O)Nc2cc(C)on2)cc1 | i | i | i | i | i | i | nt | nt | nt
O=C(Nc1scc(-c2ccccc2)c1C(=O)O)c1ccccc1Cl | i | i | i | nt | i | i | nt | nt | nt
CCOC(=O)[C@H]1[C@H]2COc3cc(OC)ccc3[C@@H]2N2C(=O)[C@@H](CO)NC(=O)[C@@]12C | nt | nt | nt | nt | i | i | nt | nt | nt
C=C1/C(=C\C=C2/CCC[C@]3(C)[C@@H]([C@H](C)CCCC(C)(C)O)CC[C@@H]23)C[C@@H](O)C[C@@H]1O | i | nt | i | i | i | 57 | 58 | 55 | i
COc1ccc(CCn2c(C3CCCCC3)nc3c(c(=O)c4ccccc4n3C)c2=O)cc1OC | i | i | i | i | i | 64.1 | 84.5 | i | i
COCCN1C(=O)c2oc3ccccc3c(=O)c2C1c1ccc(OC)c(OC)c1 (stereo unspecified) | i | i | i | i | i | i | nt | nt | nt
Cc1ccc(NC(=O)CC(=O)Nc2ccc(C)c(C)c2)cc1C | i | i | i | nt | i | i | nt | nt | nt
O=S(=O)(c1cccs1)N1CCN(c2ccc(Cl)cc2)CC1 | i | i | nt | nt | i | 58 | 63 | i | i
COc1cccc(C(C[N+](=O)[O-])c2c(C)[nH]n(-c3ccccc3)c2=O)c1 (stereo unspecified) | 85 | i | i | nt | i | 52 | 58 | i | i
Brc1ccc(-c2csc(NC3=NCCCCC3)n2)cc1 | i | i | i | i | i | 57.9 | 55.4 | i | i
O=C(N/N=C/C(Br)=C\c1ccccc1)c1ccco1 | i | i | i | i | i | 64 | 77 | 74 | 54
Cc1ccc(NC(=O)c2ccccc2)cc1C | nt | i | nt | nt | i | 52 | 75 | i | i
COc1ccc(C(=O)NNC(=S)NC(=O)c2ccc(Cl)cc2)cc1 | nt | i | nt | nt | i | 54 | 58 | 60 | 58
COc1ccc(-c2csc(NC3=NCCCCC3)n2)cc1 | i | i | i | i | i | i | nt | nt | nt
CCCC(=O)c1ccc(N2CCCC2)c(F)c1 | i | i | i | i | i | 55 | i | nt | nt
